Experimental data from PubChem BioAssay.
Active and inactive are the calls of the source. Unless noted, the rule behind the calls is not given here.

Assays:
[1] = compound effects on lung adenocarcinoma cell viability – A549, calcein-AM fluorescence, 48 h, basal, profiling panel (AID 1162); settings: higher = more signal; note: test concentration not given here
[2] = compound effects on differentiated 3T3-L1 adipocyte viability – cell-based, 3T3-L1 adipocytes, calcein-AM fluorescence, 48 h, basal, profiling panel (AID 1163); settings: 3T3-L1 adipocytes viability, higher = more signal; note: test concentration not given here
[3] = compound effects on hepatocellular carcinoma cell viability – HepG2, calcein-AM fluorescence, 48 h, basal, profiling panel (AID 1164); settings: higher = more signal; note: test concentration not given here
[4] = compound effects on multiple myeloma cell viability – MM1S, calcein-AM fluorescence, 48 h, basal, profiling panel (AID 1165); settings: higher = more signal;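 note: viability of MM1S multiple myeloma cells under basal unstimulated conditions; test concentration not given here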
[5] = calcein-AM signal in unstimulated myeloma cells – cell-based, calcein-AM fluorescence, 48 h, PK04 Diversity Set, profiling panel (AID 1166); settings: RPMI8226 myeloma viability, higher = more signal;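 note: cells grown under basal conditions without added stimulus; test concentration not given here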
[6] = JC-1 mitochondrial signal, unstimulated HepG2 cells – cell-based, JC-1 fluorescence, 24 h, 100 nL compound, profiling panel (AID 1167); settings: HepG2 mitochondrial potential, higher = more signal; note: test concentration not given here
[7] = JC-1 mitochondrial signal, unstimulated adipocytes – cell-based, JC-1 fluorescence, 3T3-L1 adipocytes, 24 h, 100 nL compound, profiling panel (AID 1168); settings: JC-1 mitochondrial fluorescence, higher = more signal, called active from +8 up or from −8 down; note: test concentration not given here
[8] = JC-1 mitochondrial signal, unstimulated myeloma cells – cell-based, JC-1 fluorescence, RPMI8226, 24 h, 100 nL compound, profiling panel (AID 1169); settings: JC-1 mitochondrial potential fluorescence, higher = more signal; note: test concentration not given here
[9] = JC-1 mitochondrial signal, unstimulated MM1S myeloma – cell-based, JC-1 fluorescence, 24 h, 100 nL compound, profiling panel (AID 1170); settings: MM1S mitochondrial potential, higher = more signal; note: test concentration not given here
[10] = resazurin metabolic signal in A549 cells – cell-based, resazurin fluorescence, 24 h, PK04 Diversity Set, profiling panel (AID 1171); settings: A549 viability, higher = more signal, called active from +8 up or from −8 down; note: test concentration not given here
[11] = resazurin metabolic signal in HepG2 cells – cell-based, resazurin fluorescence, 24 h, PK04 Diversity Set, profiling panel (AID 1172); settings: HepG2 viability, higher = more signal; note: test concentration not given here
[12] = budding yeast growth changes without added modifier – OD600, strain BY4716, 24 h, basal condition, primary screen (AID 1173); settings: S. cerevisiae BY4716 growth, OD600, 24 h; higher = more signal, called active from +8 up or from −8 down
[13] = viability profiling in MM1S myeloma cells – cell-based, resazurin fluorescence, basal, 24 h, PK04 Diversity Set, profiling panel (AID 1174); settings: higher = more signal, called active from +8 up or from −8 down; note: test concentration not given here
[14] = target: Dihydroorotate dehydrogenase (quinone), mitochondrial (Plasmodium falciparum (isolate 3D7)) (UniProt Q08210); assay: inhibition of P. falciparum DHODH – biochemical, C-terminal His tag, absorbance 600 nm, primary screen (AID 1175); settings: PfDHODH enzyme, DCIP absorbance 600 nm; higher = more signal, called active from +8 up or from −8 down;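 note: recombinant parasite enzyme with a five histidine tag at its C terminus; test concentration not given here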
[15] = inhibition of PAO1 biofilm formation – strain PAO1, LB-PBS medium, absorbance 600 nm, primary screen (AID 1176); note: test concentration not given here; settings: P. aeruginosa PAO1 growth/biofilm, A600, 12 h; higher = more signal
[16] = growth modulation of vineyard yeast isolate – strain RM11-1a, OD600, basal, 24 h, primary screen (AID 1177);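 note: cultures grown under basal conditions with no added stressor; test concentration not given here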; settings: S. cerevisiae RM11-1a growth, OD600, 24 h; higher = more signal, called active from +8 up or from −8 down
[17] = growth of efflux-deficient E. coli DRC39 – strain DRC39, OD650, 24 h, E. coli filamentation inducers, primary screen (AID 1178);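 note: growth measured as culture turbidity by optical density at 650 nm; test concentration not given here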; settings: E. coli DRC39 acrAB, higher = more signal, called active from +8 up or from −8 down
[18] = growth of efflux-deficient E. coli DRC39 – strain DRC39, OD650, 48 h, E. coli filamentation inducers, primary screen (AID 1179);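 note: screen aims at cell division blockers that make cells filament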; settings: E. coli DRC39 delta-acrAB growth, higher = more signal, called active from +8 up or from −8 down
[19] = viability profiling in RPMI8226 myeloma cells – cell-based, resazurin fluorescence, basal, 24 h, PK04 Diversity Set, profiling panel (AID 1180); settings: higher = more signal;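 note: RPMI8826 multiple myeloma cell line at 5000 cells per well; test concentration not given here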
[20] = target: E3 ubiquitin-protein ligase XIAP (Homo sapiens) (UniProt P98170); assay: small molecules binding XIAP protein – biophysical, small-molecule microarray, fluorescence 635 nm, primary screen (AID 1181); settings: higher = more signal;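 note: score merges 667 nm emission and signal to noise over triplicate slides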
Sequence of E3 ubiquitin-protein ligase XIAP (Homo sapiens) (P98170 whole entry, looked up): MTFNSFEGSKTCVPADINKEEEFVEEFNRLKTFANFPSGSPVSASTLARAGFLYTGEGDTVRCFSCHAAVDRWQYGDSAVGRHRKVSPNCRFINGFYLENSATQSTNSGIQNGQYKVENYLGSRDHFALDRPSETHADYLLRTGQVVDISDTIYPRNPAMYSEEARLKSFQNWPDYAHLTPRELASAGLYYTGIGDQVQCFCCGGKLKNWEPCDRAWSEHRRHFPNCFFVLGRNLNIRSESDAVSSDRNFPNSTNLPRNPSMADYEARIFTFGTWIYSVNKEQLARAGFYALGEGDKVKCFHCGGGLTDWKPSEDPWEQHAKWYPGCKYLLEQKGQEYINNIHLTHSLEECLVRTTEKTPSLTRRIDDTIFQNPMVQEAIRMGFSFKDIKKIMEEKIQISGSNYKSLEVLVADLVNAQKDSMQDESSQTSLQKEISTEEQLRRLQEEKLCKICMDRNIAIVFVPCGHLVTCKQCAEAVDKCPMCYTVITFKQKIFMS

Sequence of Dihydroorotate dehydrogenase (quinone), mitochondrial (Plasmodium falciparum (isolate 3D7)) (Q08210 whole entry, looked up): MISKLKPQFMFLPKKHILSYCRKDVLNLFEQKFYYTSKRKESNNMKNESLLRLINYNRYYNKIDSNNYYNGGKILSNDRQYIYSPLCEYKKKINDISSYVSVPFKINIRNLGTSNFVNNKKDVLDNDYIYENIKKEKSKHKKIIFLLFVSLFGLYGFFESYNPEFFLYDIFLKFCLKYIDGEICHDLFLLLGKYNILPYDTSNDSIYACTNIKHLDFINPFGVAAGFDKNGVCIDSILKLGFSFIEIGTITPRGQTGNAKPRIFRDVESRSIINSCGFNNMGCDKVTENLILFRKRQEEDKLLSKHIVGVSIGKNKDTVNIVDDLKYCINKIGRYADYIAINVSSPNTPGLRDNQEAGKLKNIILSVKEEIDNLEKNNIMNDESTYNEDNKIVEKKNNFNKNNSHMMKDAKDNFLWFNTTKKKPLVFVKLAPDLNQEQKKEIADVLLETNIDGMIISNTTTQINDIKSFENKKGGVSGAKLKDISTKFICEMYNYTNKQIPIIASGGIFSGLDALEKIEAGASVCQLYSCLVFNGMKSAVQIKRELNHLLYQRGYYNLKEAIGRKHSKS

Row | Compound | z-score [1] | z-score [2] | z-score [3] | z-score [4] | z-score [5] | z-score [6] | z-score [7] | z-score [8] | z-score [9] | z-score [10] | z-score [11] | z-score [12] | z-score [13] | composite z-score [14] | z-score [15] | z-score [16] | z-score [17] | z-score [18] | z-score [19] | composite z-score [20]
1 | COC(=O)C1=CC(CCCO)=CC(c2ccc(CN3CCCC3)cc2)N(Cc2cc3c(cc2Br)OCO3)C=C1C(=O)OC (stereo not given) | -0.392 | 0.151 | 0.0308 | 0.0875 | 0.046 | 0.516 | -0.251 (inactive) | 0.144 | -0.0408 | 0.652 (inactive) | 0.3 | 0.0793 (inactive) | -0.119 (inactive) | 0.214 (inactive) | 0.214 (inactive) | 0.73 (inactive) | 0.463 (inactive) | 0.67 (inactive) | -0.0377 | -0.0102
2 | [N-]=[N+]=NCc1ccccc1[C@@H]1OC(c2ccc(OCCCO)cc2)=N[C@]1(Cc1ccccc1N=[N+]=[N-])C(=O)N1CCCCC1 | -0.135 | -0.843 | 0.461 | -2.31 | -3.75 | 0.913 | -0.922 (inactive) | -1.19 | -2.04 | -0.484 (inactive) | 0.56 | -0.139 (inactive) | -1.98 (inactive) | 0.303 (inactive) | 0.327 (inactive) | 1.09 (inactive) | -0.0949 (inactive) | 0.599 (inactive) | -2.88 | 0.172
3 | CN1C(=O)C2C=CC(C(O)c3ccc(I)cc3)N(Nc3ccccc3)C2C1=O (stereo not given) | -0.596 | -0.0039 | -0.268 | -0.521 | -0.0284 | -1.07 | -1.09 (inactive) | -0.177 | 0.0807 | -0.962 (inactive) | -1.25 | -0.245 (inactive) | -0.994 (inactive) | -0.359 (inactive) | 0.683 (inactive) | -0.0359 (inactive) | -1.28 (inactive) | -1.4 (inactive) | -1.37 | 0.114
4 | CCN(CC)c1ccc(N2CC=CC34O[C@@H]5C=CCCOC(=O)C5[C@H]3C(=O)N(CCO)[C@@H]4C2=O)cc1 (stereo not given in full) | -0.126 | 1.11 | -0.618 | 0.766 | -0.073 | -0.178 | 0.0903 (inactive) | 0.277 | 0.639 | -0.0198 (inactive) | 0.0656 | -0.371 (inactive) | -0.281 (inactive) | -1.3 (inactive) | 0.469 (inactive) | -0.106 (inactive) | 0.449 (inactive) | 0.2 (inactive) | 0.553 | 0.0074
5 | CCCNC(=O)[C@@]1(C)c2ccccc2C(=O)N(Cc2ccccc2)[C@H]1c1ccc(CO)cc1 | -0.0623 | 0.47 | 1.03 | -0.542 | 0.485 | 4.13 | -0.0853 (inactive) | -0.415 | 1.14 | 1.47 (inactive) | -0.0367 | -0.312 (inactive) | 0.435 (inactive) | -0.0373 (inactive) | -0.0065 (inactive) | -0.637 (inactive) | 0.503 (inactive) | -0.105 (inactive) | 1.67 | -0.0701
6 | C=CCC(OC(C)=O)[C@@H]1[C@@H](N(Cc2ccc(-c3ccccc3)cc2)C(=O)c2ccc(C)cc2)c2cc(OCCCO)ccc2N1C(=O)Cc1ccc2ccccc2c1 (stereo not given in full) | 1.35 | 0.844 | 0.769 | 0.697 | 0.922 | 3.38 | 0.144 (inactive) | -0.0998 | 1.14 | 0.887 (inactive) | 1.03 | -0.516 (inactive) | 1.38 (inactive) | -1 (inactive) | 0.219 (inactive) | -1.72 (inactive) | 1.64 (inactive) | 1.93 (inactive) | 1.22 | -0.02
7 | [N-]=[N+]=Nc1ccccc1C[C@]1(C(=O)O)N=C(c2ccc(OCCCO)cc2)O[C@H]1c1ccccc1 | 0.855 | -0.221 | 1.28 | 0.565 | 0.272 | -0.924 | -0.297 (inactive) | -0.954 | -0.547 | -0.605 (inactive) | -0.0033 | -1.77 (inactive) | -1.1 (inactive) | 0.502 (inactive) | 0.258 (inactive) | -0.1 (inactive) | -0.115 (inactive) | -0.0225 (inactive) | -0.954 | -0.0562
8 | COc1ccc(NC(=O)O[C@H]2[C@@H]3OC(=O)[C@H](Cc4cccc(Br)c4)C/C=C/C[C@@H](Cc4cccc(Br)c4)C(=O)O[C@H]3[C@@H](OC)O[C@@H]2CO)cc1 | -0.102 | -0.226 | 0.323 | -1.14 | -0.153 | 1.6 | -0.483 (inactive) | -0.897 | 0.329 | -0.981 (inactive) | -0.868 | -0.413 (inactive) | -0.37 (inactive) | 0.732 (inactive) | 0.47 (inactive) | 0.604 (inactive) | 0.365 (inactive) | 0.855 (inactive) | -0.517 | -0.555
